A selection: hits, their analogues and other compounds. The true share with any hit is near 7%.
ADAM17 inh: inhibits human ADAM17; recombinant ADAM17, EDANS/DABCYL FRET peptide cleavage; P78536; inhibition, % at 6.95 µM; 370,000 tested, 0.83% active;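 active means inhibition above the mean of compounds lying between control limits plus 3 SD, set per campaign, cut at about 8.5% in these data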
rCAG RNA binder: molecules binding r(CAG) RNA repeats; 370,000 tested, 1.3% active; inhibition, % at 3 µM; r(CAG) RNA repeat, TO-PRO-1 dye displacement fluorescence;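 active means inhibition above the plate cutoff, the mean of all test compounds on that plate plus 3 SD, cut at about 35% in these data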;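 further: higher means more dye released from RNA so lower well fluorescence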
GRIN3A LBD mod: NR3A (human) ligand-binding domain modulation. NR3A LBD differential scanning fluorimetry, Tm shift; 0% = protein alone, 100% = glycine-bound protein. Tm shift relative to glycine control, % at 25 µM. 340,000 tested, 2.5% active;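 active means melting temperature shift of at least 10% of the positive control shift, at one fixed dose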
KLK7 zymogen act: activators of human kallikrein-7 zymogen. purified proKLK7, EDANS-DABCYL substrate fluorescence; 100% is mature enzyme control, 0% vehicle. activation, % at 7 µM. P49862. 370,000 tested, 0.9% active;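 active means activation above the mean of all tested compounds plus 3 SD, computed per campaign excluding outliers beyond control limits, cut at about 13% in these data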
Target sequence (P49862 whole entry, looked up): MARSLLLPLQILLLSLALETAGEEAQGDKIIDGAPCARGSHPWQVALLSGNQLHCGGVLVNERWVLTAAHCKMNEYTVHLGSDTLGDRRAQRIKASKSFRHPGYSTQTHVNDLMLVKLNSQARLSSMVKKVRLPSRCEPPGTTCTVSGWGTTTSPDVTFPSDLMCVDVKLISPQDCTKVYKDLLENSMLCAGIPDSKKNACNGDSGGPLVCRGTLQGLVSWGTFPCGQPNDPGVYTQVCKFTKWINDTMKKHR
AHR act: human AHR activation; 320,000 tested, 2.5% active; AHR-responsive luciferase reporter cells, luminescence; activation, % at 5 µM; P35869; in the data active means activation above about 47%
ADAM10 inh: inhibits human ADAM10; recombinant ADAM10, EDANS/DABCYL FRET peptide cleavage, 3 h; inhibition, % at 7 µM; 370,000 tested, 0.62% active; AID 720582;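 active means inhibition above a per-campaign cutoff equal to the mean of compounds falling between control-based bounds plus 3 SD, cut at about 20% in these data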
ADAM10 confirm: confirmation of inhibitors of human ADAM10; inhibition, % at 6.95 µM; 2,100 tested, 1% active; AID 743208; shares compounds with ADAM10 inh; ADAM10 QFRET peptide cleavage, EDANS fluorescence;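 active means inhibition above about 20% chosen separately for each screening run, limit read from the data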
ADAM17 ctr: ADAM17 inhibition, counter-screen for ADAM10 exosite hits; shares compounds with ADAM10 inh; ADAM17 QFRET peptide cleavage, EDANS fluorescence; inhibition, % at 6.95 µM; 2,100 tested, 0.5% active; AID 743214;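 active means mean triplicate inhibition above the solvent-only control wells' mean plus 3 SD, cut at about 12% in these data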
A number is an active result; - = inactive; . = no result shown.

SMILES | ADAM17 inh | rCAG RNA binder | GRIN3A LBD mod | KLK7 zymogen act | AHR act | ADAM10 inh | ADAM10 confirm | ADAM17 ctr
O=C(COC(=O)CCSc1ccccc1Cl)Nc1ccc(F)cc1F | - | - | - | - | - | 22.6 | - | -
COc1cc(Br)cc(CNc2ccc(F)c([N+](=O)[O-])c2)c1O | - | - | - | - | - | 20.3 | - | -
Cc1ccc(C(=O)Nc2ccccc2Oc2ccccc2)cc1[N+](=O)[O-] | - | - | - | - | 74 | 22 | - | -
O=C1/C(=C/c2cccs2)N=C(c2cccs2)N1Nc1ccccc1 | - | - | - | - | - | 25.5 | - | -
O=C(NCCc1ccc(F)cc1)c1cc2ccccn2n1 | - | - | . | - | . | - | . | .
O=C1c2ccccc2C(=O)N1CCc1c(-c2ccccc2)[nH]c2ccccc12 | - | - | - | - | . | 20.0 | - | -
COC(=O)[C@]12C[C@H](CC(=O)NCCCN3CCCC3=O)C(=O)N(Cc3cccc4ccccc34)C1=C[C@H](C(C)(C)C)O[C@@H]2C | - | - | . | - | . | - | . | .
COc1cccc(NC(=O)[C@@H]2CCC(=O)N2C2OC(=O)c3ccccc32)c1 (some centres undefined) | - | - | - | - | - | - | . | .
Cc1ccc(C2(c3ccccc3)NC(=O)N(CC(=O)NCc3ccccc3)C2=O)cc1C (centres undefined) | - | - | - | - | - | 23 | - | -
COc1ccc(N2CCN(c3nc(=S)n(-c4ccccc4)c(C)c3C(C)=O)CC2)cc1 | - | - | - | - | - | - | . | .
O=S(=O)(Nc1cccc2cccnc12)c1ccc(S(=O)(=O)N2CCCC2)cc1 | - | - | - | - | - | 21.5 | - | -
Cc1nc(NC2CCCC2)c2nnn(Cc3ccccc3)c2n1 | - | - | . | - | . | - | . | .
COc1ccc(C2(c3ccc(OC)cc3)NC(=O)N(CC(=O)Nc3ccccc3C(F)(F)F)C2=O)cc1 | - | - | - | - | - | 21 | - | -
Cc1ccc(S(=O)(=O)N2CCCC2C(=O)Nc2nc3ccccc3s2)cc1 (centres undefined) | . | . | - | . | - | . | . | .
O=C(COC(=O)CCc1c[nH]c2ccccc12)NC(c1ccccc1)c1ccccc1 | - | - | - | - | - | 24 | - | -
S=C(Nc1ccc(Oc2ccccc2)cc1)N1CCN(c2ccccn2)CC1 | - | - | - | - | - | 22.2 | - | -
Clc1cccc(-c2nnc(-c3ccno3)o2)c1 | - | - | - | - | - | - | . | .
CCCOC(=O)c1ccc(Oc2c(-c3ccc(O)cc3O)n[nH]c2C)cc1 | - | - | . | - | - | 22 | - | -
Cc1[nH]nc(-c2ccc(O)cc2O)c1-c1ccc(Cl)cc1 | - | - | 23 | - | - | 20 | - | -
Cc1onc(-c2ccccc2)c1-c1nnc(COC(=O)c2ccc(O)cc2)o1 | - | - | 10.1 | - | . | 22.0 | - | -
Cc1cccc(NC(=O)NCc2ccc3c(c2)OCO3)c1C | - | - | - | - | - | - | . | .
COc1ccc(-c2n[nH]c(C)c2-c2ccc(Cl)cc2)c(O)c1 | - | - | 10 | - | - | 20 | - | -
CCC/C=N/Nc1nc2ccccc2s1 | - | - | - | - | - | 25.1 | - | -
COC(=O)[C@]12C[C@H](CC(=O)NCC3CCCCC3)C(=O)N(Cc3ccc(Cl)cc3Cl)C1=C[C@H](C(C)(C)C)O[C@@H]2C | - | - | . | - | . | - | . | .
CC(=O)c1ccc(Nc2nc3ccccc3nc2NS(=O)(=O)c2cccs2)cc1 | - | - | - | - | - | - | . | .
SMILES | ADAM17 inh | rCAG RNA binder | GRIN3A LBD mod | KLK7 zymogen act | AHR act | ADAM10 inh | ADAM10 confirm | ADAM17 ctr
COc1ccc(S(=O)(=O)NCC(c2ccc3c(c2)OCO3)N2CCOCC2)cc1 (centres undefined) | - | - | - | - | - | - | . | .
COc1ccc(C2NC(=S)N(Cc3ccc(Cl)cc3)C(C)=C2C(C)=O)cc1 (centres undefined) | - | - | . | - | . | 22.4 | - | -
CCOC(=O)CC[C@H]1CC[C@]2(CCCN(C(=O)c3ccc4ccccc4n3)C2)O1 | - | - | . | - | . | - | . | .
O=S(=O)(NCc1cccc(C(F)(F)F)c1)NCc1ccccc1F | - | - | - | - | - | 20.3 | - | -
COc1cc(S(=O)(=O)N2CCOCC2)ccc1NC(=O)COC(=O)CC12CC3CC(CC(C3)C1)C2 | - | - | - | - | - | 29.4 | - | -
CCc1c(-c2ccccc2)ncn1Cc1cccc(-c2ccccc2)c1 | 17 | - | . | - | . | 25 | - | -
CC(C)C[C@@H]1COc2cc(N3CCOCC3)ccc2S(=O)(=O)N1 | - | - | . | - | . | - | . | .
COc1ccc(Cn2cc(CN3[C@H](C)COc4cc(Br)ccc4S3(=O)=O)nn2)cc1 | - | - | . | - | . | - | . | .
O=C(Nc1ccc(Oc2ccc3ccccc3c2)cc1)c1ccco1 | - | - | - | - | - | 22.6 | - | -
Cc1cc(C)nc(NC(=O)/C=C/c2ccccc2Cl)n1 | - | - | - | - | - | - | . | .
C#CCOCCOCCOCCNc1nc(N2CCN(C(=O)CCCCCCCCCCNC(=O)Cn3cc(C[C@@H](C)O)nn3)CC2)nc(N2CCN(C(=O)CCCCCCCCCCNC(=O)Cn3cc(C[C@@H](C)O)nn3)CC2)n1 | - | - | - | - | - | - | . | .
O=C(Nc1ccc(S(=O)(=O)NCCc2ccccc2)cc1)c1ccc(Br)o1 | - | - | - | - | - | 20.6 | - | -
Cc1cccc(NC(=O)CSCC(=O)N=c2sccn2C)c1 | - | - | - | - | - | - | . | .
Cc1ccc(Cn2nnc3c(=O)[nH]c(C4CCN(S(=O)(=O)c5ccc(F)cc5)CC4)nc32)cc1 | - | - | - | - | - | 21.2 | - | -
C[C@H](O)[C@@H]1CN2CCc3ccc(N4CCOCC4)cc3[C@@H]2C[C@@H]1N(C)C(=O)c1cccc(Cl)c1 | - | - | . | - | . | - | . | .
O=C(NCc1c(O)ccc2ccccc12)c1ccccc1 | - | - | - | - | . | - | . | .
COc1cc(/C=C2/SC(=S)N(c3c(C)n(C)n(-c4ccccc4)c3=O)C2=O)ccc1O | - | - | - | - | - | - | . | .
COc1ccc2c(c1)[C@@]1(OCCC=C[C@H]1C)C(=O)N2Cc1ccccc1C(F)(F)F | - | - | . | - | . | - | . | .
CCOc1cc(/C=N/NC(=O)COc2ccc(C)cc2)ccc1OC(=O)c1cccs1 | - | - | - | - | - | 21.1 | - | -
Cc1ccc(-n2ncc3c2CC(C)(C)CC3NC(=O)CCc2cccnc2)cc1 (centres undefined) | - | - | - | - | . | - | . | .
COc1ccc(-c2cc(-c3ccc(C)cc3)n[nH]2)c(O)c1 | - | - | 31 | - | - | 33 | - | -
